Potency and affinity values are given separately.
Test: loss of vesicle association with mouse CD8+ T cells – mouse 2C CD8+ T cells, flow cytometry, dose response (AID 485284);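 note: drosophila derived vesicles carrying Ld MHC with QL9 peptide plus B7-1 and ICAM-1; vesicle binding seen as anti-B7-1 PE fluorescence on CD8 gated cells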
Settings: 2C mouse CD8+ T cell-exosome binding; at 45 µM (top of the series)
With `O=C(Cc1cccc(NC(=O)C2CCCN(C(=O)C3CC3)C2)c1)Nc1cccc(C(=O)N2CCCC2)c1` (stereo not drawn) the binding remaining, % of control was 47.2%.
Compound `O=C(COc1ccccc1)Nc1cc(S(=O)(=O)N2CCOCC2)ccc1N1CCCC1` has a binding remaining, % of control of 128%.
Compound `Cc1ccc2c(Cl)cc(Cl)c(OCC(=O)OCC(=O)Nc3ccc(C#N)cc3)c2n1` has a binding remaining, % of control of 141%.
`COc1ccc([N+](=O)[O-])cc1NC(=O)c1ccc(N(Cc2ccccc2C)S(C)(=O)=O)cc1` showed a binding remaining, % of control of 99.1%.
With `COc1ccc(S(=O)(=O)N2CCCC2C(=O)Nc2ccc(C(C)=O)cc2)cc1` (stereo not drawn) the binding remaining, % of control was 91.8%.
Compound `O=C(NCc1ccccc1C(F)(F)F)C1CCC(=O)N(CCCc2ccccc2)C1` (stereo not drawn) has a binding remaining, % of control of 90.8%.
Compound `O=C(Nn1cnc2ccccc2c1=O)C1CCCCC1` has a binding remaining, % of control of 106%.
For `CCN(Cc1ccccc1)C(=O)c1ccc(C)c(S(=O)(=O)N2CCCCC2)c1`, the binding remaining, % of control was 92.8%.
Compound `Cc1c(NS(=O)(=O)CC23CCC(CC2=O)C3(C)C)c(=O)n(-c2ccccc2)n1C` (stereo not drawn) has a binding remaining, % of control of 21%.
`COc1ccc(NC(=O)CSCC(=O)Nc2cccc(S(=O)(=O)N3CCCCCC3)c2)cc1` showed a binding remaining, % of control of 44.4%.
Work on `C/C(=N\NC(=O)c1ccco1)c1cc2ccccc2o1` yielded a binding remaining, % of control of 160%.
In the case of `CCOC(=O)c1c(N2C(=O)CC(Sc3ccccc3C(=O)O)C2=O)sc2c1CCCC2` (stereo not drawn), the binding remaining, % of control was 41.4%.
`CCN1CCN(c2ccc(NC(=O)c3cc4ccccc4cc3OC)cc2C)CC1` gave a binding remaining, % of control of 128%.
In the case of `CCOC(=O)c1cc2occc2n1CC(=O)NC1CCC(C)CC1` (stereo not drawn), the binding remaining, % of control was 77%.
In the case of `CCCNC(=O)NC(=O)CN1C(=O)NC(C)(c2ccc(C)cc2)C1=O` (stereo not drawn), the binding remaining, % of control was 160%.
Work on `CN1CCN(C(=O)c2cc3ccccc3cc2O)CC1` yielded a binding remaining, % of control of 178%.
With `CCOC(=O)Nc1sc(C)c(C)c1C(N)=O` the binding remaining, % of control was 103%.
With `Cc1ccc(S(=O)(=O)N2CCN(C(=O)CNC(=O)c3ccc(Cl)cc3)CC2)cc1` the binding remaining, % of control was 219%.
With `CC1=C/C(=C(\c2ccc(O)c(C)c2)c2ccccc2S(=O)(=O)O)C=CC1=O` the binding remaining, % of control was 138%.
Compound `COc1ccc(NC(=O)C2CCC(C(C)(C)C)CC2)cc1S(=O)(=O)N1CCCCC1` (stereo not drawn) has a binding remaining, % of control of 97.1%.
Compound `COc1ccc(N2C(=O)CC(Sc3ncn[nH]3)C2=O)c(OC)c1` (stereo not drawn) has a binding remaining, % of control of 135%.
In the case of `O=C(Nc1ccccc1F)C1CCCN(S(=O)(=O)c2cccc3cccnc23)C1` (stereo not drawn), the binding remaining, % of control was 105%.
Compound `COc1ccc(CC(=O)OCC(=O)N2CCN(S(=O)(=O)c3ccc(C)cc3C)CC2)cc1` has a binding remaining, % of control of 102%.
For `O=C(NNC(=S)NC(=O)c1ccco1)c1ccc(F)cc1`, the binding remaining, % of control was 159%.
`Cc1cc(F)ccc1S(=O)(=O)N1CCCOC1CNC(=O)C(=O)NC1CCCC1` (stereo not drawn) gave a binding remaining, % of control of 67.8%.
For `CS(=O)(=O)c1cccc(-c2csc(N3CCC(C(N)=O)CC3)n2)c1`, the binding remaining, % of control was 150%.
Compound `Cc1cc(C)n(C(=O)c2sc3cc(F)ccc3c2Cl)n1` has a binding remaining, % of control of 160%.
`Cc1cccc(OCC(=O)Nc2ccccc2C(=O)N2CCOCC2)c1` showed a binding remaining, % of control of 161%.
`COc1ccc(NC(=O)COC(=O)c2cc(Cl)ccc2O)cc1S(=O)(=O)N1CCCCC1` gave a binding remaining, % of control of 75.3%.
`O=C(Cn1cc2c(n1)CCCC2)NCc1ccccn1` gave a binding remaining, % of control of 106%.
For `CCc1noc(C)c1C(=O)OC(C)C(=O)Nc1ccc2c(c1)OCO2` (stereo not drawn), the binding remaining, % of control was 171%.
Work on `CN(C)S(=O)(=O)c1ccc(C(=O)NCCc2ccco2)cc1` yielded a binding remaining, % of control of 128%.
With `CC(C)(C)OC(=O)NCc1ccc(CNC(=O)c2nc[nH]c2C(=O)NCc2ccccc2)cc1` the binding remaining, % of control was 109%.

Reference: PubChem BioAssay AID485284 (NMMLSC, 2010)
